Source: PubChem BioAssay (NCATS)
Results filed as inconclusive are left out. Values without a mark were called inactive. Activity calls are given as the source filed them. The call rests on the fitted dose curve; in most records, active means well fitted inhibition curve with a large enough effect; inconclusive means small, poorly fitted or top-dose-only effect; inactive means flat fitted curve, though single readings scatter.

How the values were obtained:
Assay in all cases: Cytotoxic Profiling of Annotated Libraries Using Quantitative High-Throughput Screening (AID 1296008); further: nearly all actives have a fitted effect of over 60% in size
Conditions in all cases: Five cell lines viability, CellTiter-Glo ATP luminescence, 48-72 h; max response: stronger effect = lower value
CRL-7250 = normal cell line; test system: CRL-7250
How it was run: (§1)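 Cytotoxicity was measured as CellTiter-Glo ATP luminescence, read after 10 min at room temperature. Compound treatment of the cells lasted 48 or 72 hr at 37 degrees Celsius in a qHTS format.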

HEK293 = test system: HEK293
How it was run: as §1

HaCat = test system: HaCat
How it was run: as §1

KB-3-1 = test system: KB-3-1
How it was run: as §1

NIH3T3 = test system: NIH3T3
How it was run: as §1
On the % scale 0 is the no-effect control and ±100 the full control effect; potency means the concentration at half of the fitted maximal effect.

## C[C@H](NC(=O)Cc1cc(F)cc(F)c1)C(=O)N[C@H](C(=O)OC(C)(C)C)c1ccccc1
CRL-7250
  max response: -1.21%
HEK293
  max response: -28.5%
HaCat
  outcome: inactive
KB-3-1
  max response: -8.93%
NIH3T3
  max response: -8.45%

## CC(C)C[C@H](NC(=O)CNC(=O)c1cc(Cl)ccc1Cl)B1OC(=O)CC(CC(=O)O)(C(=O)O)O1 (stereo not given in full)
CRL-7250
  Potency: 1.32 µM (active)
HEK293
  Potency: 0.469 µM (active)
HaCat
  Potency: 4.18 µM (active)
KB-3-1
  Potency: 1.05 µM (active)
NIH3T3
  Potency: 0.833 µM (active)

## NC(=O)c1ncn([C@@H]2O[C@H](CO)[C@@H](O)[C@@H]2O)c1N
CRL-7250
  max response: -3.14%
HEK293
  max response: 2.62%
HaCat
  outcome: inactive
KB-3-1
  max response: 1.9%
NIH3T3
  outcome: inactive

## O=C(NNC(=O)c1ccc(CNS(=O)(=O)c2ccc(F)c(Cl)c2)cc1)c1ccccc1
CRL-7250
  outcome: inactive
HEK293
  max response: 4.45%
HaCat
  outcome: inactive
KB-3-1
  max response: 0.725%
NIH3T3
  outcome: inactive

## CNC(=O)c1ccc(Nc2cc(Nc3ccccc3S(=O)(=O)C(C)C)c3cc[nH]c3n2)nc1
CRL-7250
  Potency: 3.32 µM (active)
HEK293
  Potency: 2.09 µM (active)
HaCat
  Potency: 2.96 µM (active)
KB-3-1
  Potency: 1.32 µM (active)
NIH3T3
  Potency: 2.35 µM (active)

## O=C(O)[C@H](CC(=O)N1C[C@@H]2CCCC[C@H]2C1)Cc1ccccc1
CRL-7250
  outcome: inactive
HEK293
  max response: -4.31%
HaCat
  outcome: inactive
KB-3-1
  max response: 2.32%
NIH3T3
  outcome: inactive

## CC(=O)O[C@H]1C[C@@H]2CC[C@H]3[C@H]4C[C@H]([N+]5(C)CCCCC5)[C@@H](OC(C)=O)[C@@]4(C)CC[C@@H]3[C@@]2(C)C[C@H]1[N+]1(C)CCCCC1
CRL-7250
  max response: 0.398%
HEK293
  max response: 0.173%
HaCat
  outcome: inactive
KB-3-1
  outcome: inactive
NIH3T3
  max response: -1.21%

## CO[C@@H]1[C@@H](O)[C@H](O)[C@@H](n2c3c(Cl)cccc3c3c4c(c5c6cccc(Cl)c6[nH]c5c32)C(=O)NC4=O)O[C@@H]1CO
CRL-7250
  Potency: 3.72 µM (active)
HEK293
  Potency: 0.662 µM (active)
HaCat
  Potency: 3.32 µM (active)
KB-3-1
  Potency: 2.96 µM (active)
NIH3T3
  Potency: 1.66 µM (active)

## CCC[C@H]1C[C@H](C(=O)N[C@@H]([C@@H]2O[C@@H](SC)[C@@H](O)[C@@H](O)[C@@H]2O)[C@H](C)Cl)N(C)C1
CRL-7250
  max response: -6.31%
HEK293
  max response: -2.02%
HaCat
  max response: -10.7%
KB-3-1
  max response: 0.31%
NIH3T3
  max response: -6.56%

## CC1(C)CC(O)CC(C)(C)N1[O]
CRL-7250
  outcome: inactive
HEK293
  outcome: inactive
HaCat
  outcome: inactive
KB-3-1
  max response: 7.14%
NIH3T3
  max response: -4%

## COc1cccc2c1C(=O)c1c(O)c3c(c(O)c1C2=O)C[C@@](O)(C(C)=O)C[C@H]3O[C@H]1C[C@H](N)[C@H](O)[C@H](C)O1
CRL-7250
  Potency: 0.132 µM (active)
HEK293
  Potency: 0.0662 µM (active)
HaCat
  Potency: 0.418 µM (active)
KB-3-1
  Potency: 0.235 µM (active)
NIH3T3
  Potency: 0.209 µM (active)

## COc1cc(C(C)C)c(Oc2cnc(NC(CO)CO)nc2N)cc1I
CRL-7250
  max response: 3.93%
HEK293
  max response: -7.36%
HaCat
  max response: -12.7%
KB-3-1
  max response: -2.87%
NIH3T3
  max response: 1.73%

## CC[C@H]1OC(=O)[C@H](C)[C@@H](O[C@H]2C[C@@](C)(OC)[C@@H](O)[C@H](C)O2)[C@H](C)[C@@H](O[C@@H]2O[C@H](C)C[C@H](N(C)C)[C@@H]2O)[C@](C)(OC)C[C@@H](C)C(=O)[C@H](C)[C@@H](O)[C@]1(C)O
CRL-7250
  max response: 4.09%
HEK293
  max response: -15.9%
HaCat
  max response: 3.25%
KB-3-1
  max response: -5.56%
NIH3T3
  outcome: inactive

## C[C@H](O)[C@@H]1C(=O)N2C(C(=O)O)=C(S[C@@H]3CN[C@H](CNS(N)(=O)=O)C3)[C@@H](C)[C@@H]12
CRL-7250
  max response: 4.32%
HEK293
  max response: 0.869%
HaCat
  outcome: inactive
KB-3-1
  outcome: inactive
NIH3T3
  outcome: inactive

## O=C(O)CCCCCC(=O)NN=C1CCCC1
CRL-7250
  max response: 1.92%
HEK293
  outcome: inactive
HaCat
  max response: 0.832%
KB-3-1
  max response: 3.36%
NIH3T3
  max response: 3.56%

## CC[C@H]1OC(=O)[C@H](C)[C@@H](O[C@H]2C[C@@](C)(OC)[C@@H](O)[C@H](C)O2)[C@H](C)[C@@H](O[C@@H]2O[C@@H](C)C[C@H](N(C)C)[C@@H]2O)[C@](C)(O)C[C@@H](C)C(=O)[C@H](C)[C@@H](O)[C@]1(C)O
CRL-7250
  max response: 0.799%
HEK293
  max response: -7.85%
HaCat
  outcome: inactive
KB-3-1
  max response: 5.08%
NIH3T3
  outcome: inactive

## NC(=O)Nc1cc(-c2ccc(CN3CCOCC3)cc2)sc1C(N)=O
CRL-7250
  Potency: 13.2 µM (active)
HEK293
  Potency: 5.26 µM (active)
HaCat
  Potency: 0.332 µM (active)
KB-3-1
  Potency: 7.43 µM (active)
NIH3T3
  Potency: 0.662 µM (active)
